Measurements taken from PubChem BioAssay AID743327 (National Center for Advancing Translational Sciences (NCATS), 2014).
Activity calls are given as the source filed them. A call without a number means that no potency is given here. Calls follow the shape of the full dose curve. Where a SMILES comes first, the peptide text is derived from it. [ ]: non-standard residue; d: D form. Orn = NCCC[C@H](N)C(=O)O

Test: qHTS profiling of Chloroquine Analogs as inhibitors of Plasmodium falciparum (HB3) proliferation
Details: P. falciparum HB3 proliferation; series mostly up to 28.7 µM
From the text: Plasmodium falciparum is a virulent malarial parasite that kills 1-2 million people worldwide each year. Transmitted by mosquitoes, the sporozoite form of the parasite enters the blood stream to infect hepatocytes, where they become merozoites that infect red blood cells (erythrocytes). Within erythrocytes, merozoites begin a […] cycle of growth and division, after which the parasite is released to infect new red blood cells. Gametocytes, which form within erythrocytes as well, circulate in the bloodstream and are ingested by the mosquito, thereby completing the life cycle. To profile malarial isolates for differential chemical responses and to identify inhibitors of malarial growth, an assay that measures P. falciparum growth and replication within erythrocytes was employed. This assay uses a DNA binding fluorescent dye (SYBR Green) to detect parasite DNA following cell lysis. Because mature erythrocytes lack DNA, only Plasmodium-derived DNA is detected.
The SYBR Green viability assay was adapted from a method described previously (Plouffe et al., 2008). For screening 3 ul culture medium was dispensed into 1536 well black clear bottom plates (Aurora Biotechnologies) using a Multidrop Combi (Thermo Fisher Scientific Inc.), 23 nL compounds in DMSO were added by a pin tool (Kalypsys), and 5 ul of erythrocytes infected with P. falciparum (0.3% parasitemia, 2.5% hematocrit final concentration) were added. The plates were incubated at 37 C in a humidified incubator in 5% CO2 for 72 h, and 2 ul lysis buffer (20 mM Tris HCl, 10 mM EDTA, 0.16% saponin, 1.6% triton X, 10X SYBR Green I supplied as 10,000X […] by Invitrogen) was added to each well. The plates were mixed for 25 sec with gentle shaking and incubated overnight at room temperature in the dark. The following morning, fluorescence intensity at 485(14) nm excitation and 535(25) nm emission wavelengths was measured on an EnVision (Perkin Elmer) plate reader. Plate reads were normalized relative to the control inhibitor (0.29 uM artemisinin) and vehicle (DMSO) wells present on each plate and then corrected by an algorithm using vehicle-only control plates at the beginning and end of the compound plate stack.

For `CCN(CC)CCOc1ccc2c(=O)c3ccc(Cl)cc3n(CCN(CC)CC)c2c1`, which Potency is on record?
The Potency was 0.53 µM (active).

With `CC(C)C[C@@H]1NC(=O)[C@H](CCCN)NC(=O)[C@H](C(C)C)NC(=O)[C@@H]2CCCN2C(=O)[C@@H](Cc2ccccc2)NC(=O)[C@H](CC(C)C)NC(=O)[C@H](CCCN)NC(=O)[C@H](C(C)C)NC(=O)[C@@H]2CCCN2C(=O)[C@@H](Cc2ccccc2)NC1=O` (cyclo(V[Orn]L[dF]PV[Orn]L[dF]P)) as the compound, how does the Potency read?
Its Potency is “inactive”.

With `COc1cc(NC(C)CCCN)c2ncccc2c1` (stereo not given) as the compound, how does the Potency read?
Its Potency is 0.804 µM (active).

Which Potency does the source give for `CSc1cccc(NC(=O)CC[C@H]2O[C@@H]3O[C@]4(C)CC[C@H]5[C@H](C)CC[C@@H]([C@@H]2C)[C@@]35OO4)c1` here?
The Potency was 0.0188 µM (active).

Which Potency does the source give for `COc1cc2c(Nc3ccc(NC(=O)c4ccccc4)cc3)ncnc2cc1OCCCN1CCOCC1` here?
The Potency was “inactive”.

Which Potency does the source give for `CC[C@H]1OC(=O)[C@H](C)[C@@H](O[C@H]2C[C@@](C)(OC)[C@@H](O)[C@H](C)O2)[C@H](C)[C@@H](O[C@@H]2O[C@H](C)C[C@H](N(C)C)[C@@H]2O)[C@](C)(O)C[C@@H](C)CN(C)[C@H](C)[C@@H](O)[C@]1(C)O` here?
Its Potency is 9.43 µM (active).

Which Potency does the source give for `CC[C@@H](C)[C@H]1O[C@]2(CC[C@H]1C)C[C@@H]1C[C@@H](CC=C(C)[C@@H](O[C@H]3C[C@H](OC)[C@@H](O[C@H]4C[C@H](OC)[C@@H](O)[C@H](C)O4)[C@H](C)O3)[C@@H](C)C=CC=C3CO[C@@H]4[C@H](O)C(C)=C[C@@H](C(=O)O1)[C@]34O)O2` here?
Its Potency is “inactive”.

Which Potency does the source give for `C=Cc1c(C)c2cc3nc(cc4[nH]c(cc5nc(cc1[nH]2)C(C)=C5CCC(=O)OC)c(CCC(=O)O)c4C)[C@@]1(C)C3=CC=C(C(=O)OC)[C@H]1C(=O)OC` here?
Its Potency is “inactive”.

For `COc1cccc(CCc2ccccc2OCC(CN(C)C)OC(=O)CCC(=O)O)c1` (stereo not given), which Potency is on record?
Its Potency is 2.98 µM (active).

Which Potency does the source give for `CCCCCCCCCCOc1cc2c(=O)c(C(=O)OCC)c[nH]c2cc1OCC` here?
The Potency was “inactive”.

With `NC(=NCc1ccccc1)NC(=O)c1nc(Cl)c(N)nc1N` as the compound, how does the Potency read?
Its Potency is “inactive”.

With `CCc1nc(N)nc(N)c1-c1ccc(Cl)cc1` as the compound, how does the Potency read?
The Potency was “inactive”.

With `Cn1cncc1[C@@](N)(c1ccc(Cl)cc1)c1ccc2c(c1)c(-c1cccc(Cl)c1)cc(=O)n2C` as the compound, how does the Potency read?
Its Potency is “inactive”.

With `Cc1oncc1C(=O)Nc1ccc(C(F)(F)F)cc1` as the compound, how does the Potency read?
Its Potency is “inactive”.

For `O[C@H](c1cc(C(F)(F)F)nc2c(C(F)(F)F)cccc12)[C@H]1CCCCN1`, which Potency is on record?
The Potency was “inactive”.

With `Cc1nc2c(C#N)cccc2n1-c1ccc(C(=O)NC2CC2)s1` as the compound, how does the Potency read?
Its Potency is 0.0237 µM (active).

Which Potency does the source give for `COc1cc2c(cc1C(F)(F)F)N(C(=O)Nc1cc(F)cc(-c3cccnc3)c1)CC2` here?
Its Potency is 3.35 µM (active).

Which Potency does the source give for `CN1CCN(CCCN2c3ccccc3Sc3ccc(S(=O)(=O)N(C)C)cc32)CC1` here?
Its Potency is 0.716 µM (active).

Which Potency does the source give for `CCOc1ccc(F)cc1C1(O)C(N)=Nc2ccc(Cl)cc21` (stereo not given) here?
The Potency was “inactive”.

For `O=C(O)c1cn(C2CC2)c2cc(N3CCNCC3)c(F)cc2c1=O`, which Potency is on record?
The Potency was “inactive”.

Which Potency does the source give for `Cc1cccc(C)c1OCC(=O)N[C@@H](Cc1ccccc1)[C@@H](O)C[C@H](Cc1ccccc1)NC(=O)[C@H](C(C)C)N1CCCNC1=O` here?
Its Potency is “inactive”.

Which Potency does the source give for `CN(C)CCOC(c1ccccc1)c1ccccc1` here?
Its Potency is “inactive”.

Which Potency does the source give for `C=CC(C)=C[C@@]1(C)SC(=O)C(C)=C1O` here?
The Potency was “inactive”.

With `C[C@H](N)CN1CCc2ccc(Br)cc21` as the compound, how does the Potency read?
Its Potency is 1.5 µM (active).

With `C[C@@H]1Cc2c([nH]c3cc(Cl)c(F)cc23)[C@]2(N1)C(=O)Nc1ccc(Cl)cc12` as the compound, how does the Potency read?
Its Potency is “inactive”.

For `CCCC[C@@H]1C[C@@H](C(=O)NC([C@H](C)Cl)[C@H]2O[C@H](S)[C@H](O)[C@@H](O)[C@@H]2O)N(C)C1` (stereo not given in full), which Potency is on record?
Its Potency is 0.0335 µM (active).

For `CC(C)N=C(N)N=C(N)Nc1ccc(Cl)cc1`, which Potency is on record?
Its Potency is 0.0298 µM (active).

For `COCC(=O)O[C@]1(CCN(C)CCCc2nc3ccccc3[nH]2)CCc2cc(F)ccc2[C@@H]1C(C)C`, which Potency is on record?
Its Potency is 1.5 µM (active).

For `O=C(Nc1ccc(Cl)cc1)Nc1ccc(Cl)c(Cl)c1`, which Potency is on record?
The Potency was 2.11 µM (active).

Which Potency does the source give for `CCN(CC)CCOCCOC(=O)C(CC)(CC)c1ccccc1` here?
Its Potency is “inactive”.

With `CC(C)(C)c1cc(O)c(CN)c(C(C)(C)C)c1` as the compound, how does the Potency read?
The Potency was 0.15 µM (active).

With `C[C@H]1Cc2c([nH]c3cc(Cl)c(F)cc23)[C@@]2(N1)C(=O)Nc1ccc(Cl)cc12` as the compound, how does the Potency read?
Its Potency is “inactive”.

Which Potency does the source give for `C[C@H]1[C@@H](CCC(=O)Nc2ccc(F)cc2)O[C@@H]2O[C@]3(C)CC[C@@H]4[C@H](C)CC[C@@H]1[C@@]24OO3` here?
The Potency was 0.0067 µM (active).

For `C[C@@H]1CC[C@H]2[C@@H](C)C(=O)O[C@@H]3OC4(C)CC[C@@H]1C32OO4` (stereo not given in full), which Potency is on record?
The Potency was “inactive”.

For `CCOc1ccccc1O[C@H](c1ccccc1)[C@H]1CNCCO1`, which Potency is on record?
The Potency was “inactive”.

Which Potency does the source give for `CNCCCCOc1ccccc1Cc1ccccc1` here?
The Potency was “inactive”.

For `C[C@@H]1CCC2[C@@H](C)[C@@H](O)O[C@@H]3O[C@@]4(C)CC[C@@H]1[C@@]23OO4` (stereo not given in full), which Potency is on record?
Its Potency is “inactive”.

For `CNC(=O)c1cc(Oc2ccc(NC(=O)Nc3ccc(Cl)c(C(F)(F)F)c3)cc2)ccn1`, which Potency is on record?
The Potency was 4.21 µM (active).

Which Potency does the source give for `C[C@@H]1[C@@H](C(=O)C[C@H]2O[C@@H]3O[C@]4(C)CC[C@@H]5[C@H](C)CC[C@@H]([C@H]2C)[C@@]35OO4)O[C@@H]2O[C@]3(C)CC[C@H]4[C@H](C)CC[C@@H]1[C@@]24OO3` here?
The Potency was “inactive”.

Which Potency does the source give for `O=CN(O)CCCP(=O)(O)O` here?
The Potency was 0.473 µM (active).
